C diff HTS: inhibitors of Clostridium difficile growth; hit rate 0.25% among 86,000; Clostridium difficile clinical isolate growth, OD600, 24 h; active compounds read low; growth activity, negative = inhibition, % at 16 µg/mL (by protocol); AID 1259249;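 active means mean growth activity at or below -80% and every replicate also at or below -80%; inconclusive means mean at or below -80% but some replicate above -80%; inactive means mean growth activity above -80%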
T cruzi growth-1: inhibitors of T. cruzi proliferation. T. cruzi beta-gal in NIH3T3, GalScreen luminescence, 90 h. inhibition, % at 8.34 µM. hit rate 5.9% among 77,000;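 active means mean inhibition above about 93%, with at least 55% of replicates each passing it, limit read from the data, passing the limit was not always enough; inconclusive means only one of those two conditions holds; inactive means neither condition holds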
Pf Dd2 inh: inhibitors of Plasmodium falciparum Dd2 growth | P. falciparum Dd2 growth, SYBR Green, 72 h; active compounds read low | activity change, % at 10 µM | hit rate 2.3% among 94,000; in the data active means activity change below about -80%; inconclusive means no clear call, values can overlap the other calls
T cruzi growth-2: Trypanosoma cruzi proliferation inhibition | shares compounds with T cruzi growth-1 | T. cruzi beta-gal in NIH3T3, GalScreen luminescence, 90 h | inhibition, % at 8.35 µM | hit rate 72% among 5,600 | AID 651739;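 active means mean replicate inhibition above about 95% and at least 55% of replicates individually reaching it, limit read from the data; inconclusive means only one of the two criteria is met; inactive means neither criterion is met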
T cruzi growth-3: blocks T. cruzi growth in NIH3T3 host cells; hit rate 21% among 5,600; T. cruzi beta-gal in NIH3T3, GalScreen luminescence, 90 h; inhibition, % at 2.09 µM; shares compounds with T cruzi growth-1;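 active means mean inhibition above about 95%, with at least 55% of replicates also reaching it, limit read from the data; inconclusive means meets just one of the two conditions; inactive means meets neither condition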
NIH3T3 tox: cytotoxicity in mouse NIH/3T3 fibroblasts; shares compounds with T cruzi growth-1; NIH/3T3 viability, CellTiter-Glo ATP luminescence, 90 h; cytotoxicity (signal decrease), % at 8.35 µM; hit rate 14% among 5,600; AID 651742;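 active means mean signal decrease across replicates above about 35% based on untreated-well scatter, with enough replicates individually passing, limit read from the data; inconclusive means no rule stated though some were filed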
3T3 cytotox 2: kills mouse NIH/3T3 fibroblasts; shares compounds with T cruzi growth-1; NIH/3T3 viability, CellTiter-Glo ATP luminescence, 90 h; inhibition, % at 24.9 µM; hit rate 56% among 5,600; AID 651744;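 active means mean loss of cell viability signal at or above a set limit, and enough replicates individually reaching it; inconclusive means meets only the mean limit or only the replicate share; inactive means meets neither condition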
Of the large screens only hits and unclear results are named; the others gave an inactive call (follow-up assays come after a bar, where shown). Sampled rows, rich in hits. Any-hit rate of the full collection: about 6.8%.

C[C@H](O)C#Cc1cnc2c(c1)C(=O)N([C@H](C)CO)C[C@H](C)[C@@H](CN(C)C(=O)c1ccc(F)cc1)O2	none (no result: T cruzi growth-1)
C[C@@H]1CN([C@H](C)CO)C(=O)c2cc(NS(=O)(=O)c3cccs3)ccc2O[C@@H](C)CCCCO[C@H]1CN(C)Cc1ccc(C(=O)O)cc1	none (no result: T cruzi growth-1)
C[C@H](CO)N1C[C@H](C)[C@@H](CN(C)Cc2ccc(Cl)c(Cl)c2)OCCCC[C@H](C)Oc2ccc(NC(=O)Nc3ccccc3)cc2C1=O	none
O=C(Nc1ccc(F)cc1)N1C[C@H]2[C@@H](c3ccccc31)[C@H](CO)N2C(=O)c1ccccc1	T cruzi growth-1 102 | T cruzi growth-2 98 | T cruzi growth-3 inactive | NIH3T3 tox inactive | 3T3 cytotox 2 inactive
O=C(C1CCCCC1)N1C[C@@H]2[C@H](c3ccccc31)[C@@H](CO)N2Cc1ccccc1Cl	none
C[C@H](CO)N1C[C@H](C)[C@@H](CN(C)S(=O)(=O)c2ccc(Cl)cc2)Oc2c(NS(=O)(=O)c3cn(C)cn3)cccc2C1=O	none
CN(C)C(=O)c1ccc(-c2ccc(C3[C@@H]4CN(C(=O)C5CCCCC5)C[C@H]3N4)cc2)cc1 (stereo partly drawn)	none (no result: T cruzi growth-1)
C[C@@H]1CCCCO[C@H](CN(C)Cc2ccc3c(c2)OCO3)[C@H](C)CN([C@H](C)CO)C(=O)c2cc(NC(=O)Nc3cccc4ccccc34)ccc2O1	T cruzi growth-1 135.5, Pf Dd2 inh -84.4 | T cruzi growth-2 107.0 | T cruzi growth-3 117.8 | NIH3T3 tox inconclusive | 3T3 cytotox 2 94.1
C[C@@H]1CN([C@@H](C)CO)C(=O)Cc2cc(NS(=O)(=O)c3cn(C)cn3)ccc2O[C@@H]1CN(C)C(=O)Nc1cccc2ccccc12	none
COC(=O)C[C@@H]1CC[C@@H]2[C@@H](COc3ccc(NC(=O)Nc4ccccc4C)cc3C(=O)N2C)O1	none
CO[C@@H]1CN(C)C(=O)c2ccc(NC(=O)c3cnccn3)cc2OC[C@@H](C)N(C(C)=O)C[C@H]1C	none
C/C=C/c1ccc2c(c1)O[C@H](CN(C)C(=O)c1ccccc1)[C@H](C)CN([C@@H](C)CO)S2(=O)=O	none (no result: T cruzi growth-1)
C[C@@H]1CN([C@@H](C)CO)C(=O)c2cc(C#CCc3ccccc3)cnc2O[C@H]1CN(C)Cc1cccc(F)c1	T cruzi growth-1 97 (no result: C diff HTS) | T cruzi growth-2 111 | T cruzi growth-3 inactive | NIH3T3 tox inactive | 3T3 cytotox 2 104
C[C@@H]1CCCCO[C@H](CN(C)Cc2ccncc2)[C@@H](C)CN([C@@H](C)CO)C(=O)c2cc(NS(=O)(=O)c3cn(C)cn3)ccc2O1	none
CN1C(=O)c2cc(NC(=O)Nc3ccccc3F)ccc2OC[C@@H]2O[C@@H](CC(=O)O)CC[C@@H]21	none
CN1C(=O)c2cc(NC(=O)Cc3cccs3)ccc2OC[C@H]2O[C@H](CC(=O)N[C@H]3CCN(Cc4ccccc4)C3)CC[C@@H]21	T cruzi growth-1 105 (no result: Pf Dd2 inh) | T cruzi growth-2 inconclusive | T cruzi growth-3 inactive | NIH3T3 tox inactive | 3T3 cytotox 2 inactive
O=C(C[C@@H]1CC[C@@H]2[C@H](COC[C@H](O)CN2Cc2cccc(C(F)(F)F)c2)O1)NCc1ccc(Cl)cc1	none
Cc1cccc(S(=O)(=O)N(C)C[C@H]2OCc3ccccc3-c3c(n(C)c4ccccc34)C(=O)N([C@H](C)CO)C[C@@H]2C)c1	none (no result: C diff HTS)
CN1c2ccc(Br)cc2[C@H]2[C@H](CCN2C(=O)C2CC2)[C@H]1CO	T cruzi growth-1 104 | T cruzi growth-2 inactive | T cruzi growth-3 inactive | NIH3T3 tox inactive | 3T3 cytotox 2 inactive
C[C@@H]1CN([C@H](C)CO)C(=O)c2cc(NS(=O)(=O)c3ccc(Cl)cc3)ccc2O[C@H]1CN(C)Cc1ccc(C(F)(F)F)cc1	none
C[C@H]1CN([C@@H](C)CO)S(=O)(=O)c2ccc(C#Cc3ccc(F)cc3)cc2O[C@H]1CN(C)C(=O)c1ccccn1	T cruzi growth-1 inconclusive | T cruzi growth-2 108 | T cruzi growth-3 inactive | NIH3T3 tox inactive | 3T3 cytotox 2 inactive
C[C@H]1CN([C@@H](C)CO)C(=O)c2cc(NC(=O)c3ccncc3)ccc2O[C@@H]1CN(C)Cc1ccc(C(F)(F)F)cc1	none
C[C@@H]1CN([C@@H](C)CO)C(=O)CCCn2nncc2CO[C@@H]1CN(C)Cc1ccc(C(=O)O)cc1	none (no result: T cruzi growth-1)
CC(C)CC#Cc1ccc2c(c1)O[C@H](CN(C)Cc1cncnc1)[C@H](C)CN([C@H](C)CO)S2(=O)=O	none
C[C@H]1CN([C@@H](C)CO)C(=O)c2cc(NC(=O)Nc3ccc(C(F)(F)F)cc3)ccc2O[C@@H]1CN(C)S(=O)(=O)c1cccs1	none
CCCNC(=O)Nc1ccc2c(c1)OC[C@H](C)N(CCC)C[C@@H](C)[C@H](OC)CN(C)C2=O	none (no result: C diff HTS)
C[C@H](CO)N1C[C@H](C)[C@@H](CN(C)Cc2ccc(C(=O)Nc3ccccc3N)cc2)Oc2c(NC(=O)c3cnccn3)cccc2C1=O	T cruzi growth-1 106, Pf Dd2 inh -92 | T cruzi growth-2 104 | T cruzi growth-3 104 | NIH3T3 tox inactive | 3T3 cytotox 2 52
COc1ccccc1C(=O)Nc1ccc2c(c1)C(=O)N(C)C[C@H](OC)[C@@H](C)CN(C)[C@H](C)CO2	none
COc1ccc(CN(C)C[C@@H]2Oc3ccc(NS(=O)(=O)c4ccc(OC)cc4)cc3CC(=O)N([C@H](C)CO)C[C@H]2C)cc1	T cruzi growth-1 105 | T cruzi growth-2 103 | T cruzi growth-3 inactive | NIH3T3 tox inactive | 3T3 cytotox 2 inactive
COc1ccccc1-c1ccc2c(c1)O[C@H](CN(C)C)[C@H](C)CN([C@H](C)CO)S2(=O)=O	none
COc1ccccc1NC(=O)N(C)C[C@@H]1Oc2ncc(C#CCC(C)C)cc2C(=O)N([C@@H](C)CO)C[C@H]1C	T cruzi growth-1 104 | T cruzi growth-2 106 | T cruzi growth-3 inactive | NIH3T3 tox inactive | 3T3 cytotox 2 inactive
COc1ccc(-c2cnc3c(c2)C(=O)N([C@@H](C)CO)C[C@H](C)[C@H](CN(C)C(=O)C2CCC2)O3)cc1	none
O=C(Nc1ccccc1F)N1CCCCN2[C@H](CO)[C@@H](c3ccc(C#Cc4ccccc4)cc3)[C@H]2C1	none
Cc1ccc(S(=O)(=O)Nc2ccc3c(c2)CC(=O)N([C@H](C)CO)C[C@H](C)[C@@H](CN(C)C)O3)cc1	none
